Values joined by “and” are separate entries in the source; they are usually repeats but may differ in a detail not shown here. Equal entries are not always repeated. Records with an inconclusive call do not appear. Active and inactive are the calls of the source. Unless noted, calls come from the whole dose curve; as a rule, active = well fitted curve in the direction sought with a large enough effect; inconclusive = small, poorly fitted or top-dose-only effect, or another doubt; inactive = no such curve, though single readings can be large; an effect the other way counts as inactive or inconclusive.
Legend:
[1] = target: Cytochrome P450 1A2 (Homo sapiens) (UniProt P05177); assay: p450-cyp1a2 (AID 410; calls by dose curve; note: potency is the fitted concentration of half-maximal effect;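 for activity change, negative = inhibition: -100% = full effect of reference inhibitor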)
Cytochrome P450 1A2 (Homo sapiens), sequence (P05177 whole entry, looked up): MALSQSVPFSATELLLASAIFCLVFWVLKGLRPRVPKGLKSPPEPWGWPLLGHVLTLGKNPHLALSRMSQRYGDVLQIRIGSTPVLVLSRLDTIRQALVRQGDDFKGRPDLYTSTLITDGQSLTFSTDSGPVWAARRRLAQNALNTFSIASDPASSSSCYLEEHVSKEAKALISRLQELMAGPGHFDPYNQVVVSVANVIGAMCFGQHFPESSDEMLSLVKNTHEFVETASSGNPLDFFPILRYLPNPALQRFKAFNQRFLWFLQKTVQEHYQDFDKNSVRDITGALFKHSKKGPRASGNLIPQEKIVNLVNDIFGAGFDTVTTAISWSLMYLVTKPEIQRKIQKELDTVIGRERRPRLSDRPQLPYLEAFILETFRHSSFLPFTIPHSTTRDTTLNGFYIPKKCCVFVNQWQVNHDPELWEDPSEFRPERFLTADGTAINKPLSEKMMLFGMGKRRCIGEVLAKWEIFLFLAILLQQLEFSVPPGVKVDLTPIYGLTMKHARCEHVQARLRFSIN
Procedure, shortened: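 Human CYP1A2 (20nM) demethylated Luciferin-ME at its Km (100uM) in 100mM KPO4. After 10 min compound preincubation, NADPH regeneration ran the reaction 60 min at room temperature. Luciferin was read by luminescence, normalized to 57 uM furafylline.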

[2] = target: Glucocorticoid receptor (Homo sapiens) (UniProt P04150); assay: GR-EFC Redistribution (AID 451; calls by dose curve; note: potency is the fitted concentration of half-maximal effect); settings: CHO-K1 GR-EFC translocation, beta-gal luminescence, 2 h
Glucocorticoid receptor (Homo sapiens), sequence (P04150 whole entry, looked up, the tested form may be a part): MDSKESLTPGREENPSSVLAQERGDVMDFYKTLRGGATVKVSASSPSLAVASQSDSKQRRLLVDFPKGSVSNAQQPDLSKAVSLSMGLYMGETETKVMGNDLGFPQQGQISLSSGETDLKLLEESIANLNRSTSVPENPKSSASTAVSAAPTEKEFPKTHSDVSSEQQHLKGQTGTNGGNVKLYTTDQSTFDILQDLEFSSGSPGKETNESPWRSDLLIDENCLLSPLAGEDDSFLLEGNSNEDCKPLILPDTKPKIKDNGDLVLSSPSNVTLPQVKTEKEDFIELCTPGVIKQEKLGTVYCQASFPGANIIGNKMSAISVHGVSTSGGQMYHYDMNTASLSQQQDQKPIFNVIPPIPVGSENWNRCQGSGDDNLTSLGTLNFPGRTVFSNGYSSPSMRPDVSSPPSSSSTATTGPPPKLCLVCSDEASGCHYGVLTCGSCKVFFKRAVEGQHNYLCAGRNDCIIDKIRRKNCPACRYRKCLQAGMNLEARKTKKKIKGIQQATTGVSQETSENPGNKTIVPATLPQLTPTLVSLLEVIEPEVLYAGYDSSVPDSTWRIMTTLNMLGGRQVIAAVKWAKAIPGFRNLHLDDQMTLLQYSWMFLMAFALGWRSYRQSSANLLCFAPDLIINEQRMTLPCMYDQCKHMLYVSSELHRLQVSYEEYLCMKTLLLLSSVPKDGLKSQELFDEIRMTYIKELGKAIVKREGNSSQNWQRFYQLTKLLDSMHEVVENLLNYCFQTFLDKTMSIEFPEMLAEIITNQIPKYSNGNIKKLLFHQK
Procedure, shortened: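 CHO-K1 cells stably expressing nuclear-localized β-gal enzyme acceptor and GR fused C-terminally to the enzyme donor fragment; ligand-driven nuclear translocation restores β-gal by complementation. Compounds titrated up to 46 uM final, 2 h at 37 °C; luminescence read.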

[3] = target: Mitogen-activated protein kinase 10 (Mus musculus) (UniProt Q61831); assay: JNK3 AlphaScreen Assay (AID 530; active = well fitted curve in either direction with a large enough effect, not every such curve was filed as active;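 note: kinase came from lysate of stimulated human HepG2 cells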; note: potency is the fitted concentration of half-maximal effect)
Procedure, shortened: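 JNK3 came from HepG2 lysates pre-activated with IL-1beta and TNF-alpha and phosphorylated biotinylated GST-cJun (1-79) at 10 uM ATP, pH 7.6, room temperature. Compounds were titrated. AlphaScreen signal used anti-phospho-cJun (Ser73) antibody.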

[4] = target: Guanine nucleotide-binding protein G(i) subunit alpha-1 (Homo sapiens) (UniProt P63096); assay: qHTS Assay for Inhibitors of RGS12 GoLoco Motif Activity (Green Fluorophore) (AID 879);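 note: 0% = labeled peptide with Gαi1 and full inhibition = labeled peptide alone without protein; negative values mean loss of peptide binding seen as reduced polarization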
Procedure, shortened: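 Fluorescence polarization assay: 50 nM Gαi1 with 10 nM FITC-labeled RGS12 GoLoco peptide in 10 mM Tris pH 7.5, 150 mM NaCl, 0.1 mM GDP, 0.05% NP40, 10 min at room temperature with compound.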

[5] = qHTS Assay for Identification of Small Molecule Agonists for Thrombopoietin (TPO) Signaling Pathway (AID 917); note: % is set by controls: 0 for no effect and ±100 for the full control effect
Procedure, shortened: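 Activators of TPO signaling were sought in murine Ba/F3 cells transfected with the human receptor, using a luciferase gene driven by the Glycoprotein IIb promoter; 24-hr compound exposure at 37 C alongside 26 pM TPO, in IL-3-free medium.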

[6] = target: Pyruvate kinase (Leishmania mexicana) (UniProt Q27686); assay: qHTS Validation Assay for Inhibitors of Leishmania Mexicana Pyruvate Kinase (AID 945);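 note: 0% = DMSO only neutral control wells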
Pyruvate kinase (Leishmania mexicana), sequence (Q27686 2-499 E452W): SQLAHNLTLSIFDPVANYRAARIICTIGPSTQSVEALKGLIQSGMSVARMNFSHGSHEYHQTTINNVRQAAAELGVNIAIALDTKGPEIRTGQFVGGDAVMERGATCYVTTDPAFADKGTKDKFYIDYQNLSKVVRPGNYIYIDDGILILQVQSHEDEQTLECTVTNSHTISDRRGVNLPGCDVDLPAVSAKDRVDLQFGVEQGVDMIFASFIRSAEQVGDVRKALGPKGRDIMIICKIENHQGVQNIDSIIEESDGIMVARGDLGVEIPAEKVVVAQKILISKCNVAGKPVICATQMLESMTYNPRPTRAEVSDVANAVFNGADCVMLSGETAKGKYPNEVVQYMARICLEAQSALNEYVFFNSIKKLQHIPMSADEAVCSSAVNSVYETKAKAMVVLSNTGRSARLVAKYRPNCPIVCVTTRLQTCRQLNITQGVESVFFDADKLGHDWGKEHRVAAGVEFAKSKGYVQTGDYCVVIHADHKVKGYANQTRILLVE
Procedure, shortened: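 Compounds are tested as eight-point concentration series. Reactions contain 0.2 nM LmPYK E451W, 0.5 mM PEP, 0.1 mM ADP, 7 mM MgCl2 and 50 mM KCl at pH 7.2, run 1 h at room temperature, then read by PKLight luminescence.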

[7] = target: Pyruvate kinase PKM (Homo sapiens) (UniProt P14618); assay: qHTS Assay for Activators of Human Muscle Pyruvate Kinase (AID 954; active = well fitted curve in the direction sought with a large enough effect, not every such curve was filed as active;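 note: 0% = uninhibited enzyme and -100% = no enzyme or full thiadiazolimine inhibition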)
Pyruvate kinase PKM (Homo sapiens), sequence (P14618 whole entry, looked up): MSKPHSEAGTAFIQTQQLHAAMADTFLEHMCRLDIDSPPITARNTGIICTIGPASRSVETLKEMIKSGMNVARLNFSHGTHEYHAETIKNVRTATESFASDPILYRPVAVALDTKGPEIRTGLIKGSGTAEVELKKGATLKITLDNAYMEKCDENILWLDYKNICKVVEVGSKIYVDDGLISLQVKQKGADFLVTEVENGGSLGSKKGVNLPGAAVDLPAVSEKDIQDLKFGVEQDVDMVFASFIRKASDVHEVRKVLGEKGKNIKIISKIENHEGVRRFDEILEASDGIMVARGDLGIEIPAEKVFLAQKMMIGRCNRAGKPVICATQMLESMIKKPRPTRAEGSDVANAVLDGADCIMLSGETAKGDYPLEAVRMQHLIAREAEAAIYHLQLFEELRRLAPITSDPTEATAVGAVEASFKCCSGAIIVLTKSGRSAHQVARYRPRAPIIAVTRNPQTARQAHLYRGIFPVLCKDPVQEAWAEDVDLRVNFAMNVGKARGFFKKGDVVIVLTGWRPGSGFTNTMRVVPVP
Procedure, shortened: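 Purified human PKM2 (0.1 nM) with 0.5 mM PEP (Km) and 0.1 mM ADP in 50 mM imidazole pH 7.2, KCl, MgCl2, 1 h at room temperature; ATP formed read by coupled luciferase luminescence. Normalized to no-enzyme/110 uM thiadiazolimine inhibition; 0.3 nM enzyme column for activation.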

[8] = target: Alpha-galactosidase A (Homo sapiens) (UniProt P06280); assay: Counterscreen for Glucocerebrosidase Inhibitors: qHTS Assay for Human alpha-Galactosidase at pH 4.5 (AID 992); note: 0% is about no effect
Procedure, shortened: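 Human enzyme (2 nM) with 80 uM 4-methylumbelliferyl alpha-D-galactopyranoside in 50 mM citric acid, 0.005% Tween-20, pH 4.5, 20 min at room temperature. Compounds 0.7 nM–77 uM; fluorescence Ex 365/Em 440 after pH 10 stop; AC50 from Hill fits.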

[9] = target: alpha-glucosidase (Oryza sativa, rice) (UniProt Q653V4); assay: Counterscreen for Glucocerebrosidase Inhibitors: qHTS Assay for Rice alpha-Glucosidase at pH 5.0 (AID 997);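 note: 0% = full activity with enzyme and -100% = basal without enzyme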
Procedure, shortened: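 Rice alpha-glucosidase (4 nM final) with 400 uM 4-methylumbelliferyl-alpha-D-glucopyranoside in citrate buffer pH 5.0, 20 min at room temperature, stopped at pH 10; fluorescence 365/440 nm, compounds 0.7 nM–77 uM, AC50 from Hill fits.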

[10] = qHTS Assay for Lipid Storage Modulators (AID 1519; calls by dose curve); settings: Drosophila S3 cells, BODIPY lipid droplet/cell ratio, laser cytometry, cells loaded with oleic acid; for activity change, negative = inhibition: at 57.5 µM (top of the series)
Procedure, shortened: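 Cells seeded at 5,000 per well were treated with compounds over a concentration series and loaded with oleic acid (400 uM, as added). Lipid droplet fluorescence (488 nm excitation, 500-530 nm channel) was read by laser-scanning cytometry and normalized to 20 uM Triacsin C.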

[11] = target: Ubiquitin carboxyl-terminal hydrolase 1 (Homo sapiens) (UniProt O94782); assay: Inhibitors of USP1/UAF1: Pilot qHTS (AID 504865); note: nearly all actives have a fitted effect of over 35% in size; note: potency is the fitted concentration of half-maximal effect
Ubiquitin carboxyl-terminal hydrolase 1 (Homo sapiens), sequence (O94782 whole entry, looked up): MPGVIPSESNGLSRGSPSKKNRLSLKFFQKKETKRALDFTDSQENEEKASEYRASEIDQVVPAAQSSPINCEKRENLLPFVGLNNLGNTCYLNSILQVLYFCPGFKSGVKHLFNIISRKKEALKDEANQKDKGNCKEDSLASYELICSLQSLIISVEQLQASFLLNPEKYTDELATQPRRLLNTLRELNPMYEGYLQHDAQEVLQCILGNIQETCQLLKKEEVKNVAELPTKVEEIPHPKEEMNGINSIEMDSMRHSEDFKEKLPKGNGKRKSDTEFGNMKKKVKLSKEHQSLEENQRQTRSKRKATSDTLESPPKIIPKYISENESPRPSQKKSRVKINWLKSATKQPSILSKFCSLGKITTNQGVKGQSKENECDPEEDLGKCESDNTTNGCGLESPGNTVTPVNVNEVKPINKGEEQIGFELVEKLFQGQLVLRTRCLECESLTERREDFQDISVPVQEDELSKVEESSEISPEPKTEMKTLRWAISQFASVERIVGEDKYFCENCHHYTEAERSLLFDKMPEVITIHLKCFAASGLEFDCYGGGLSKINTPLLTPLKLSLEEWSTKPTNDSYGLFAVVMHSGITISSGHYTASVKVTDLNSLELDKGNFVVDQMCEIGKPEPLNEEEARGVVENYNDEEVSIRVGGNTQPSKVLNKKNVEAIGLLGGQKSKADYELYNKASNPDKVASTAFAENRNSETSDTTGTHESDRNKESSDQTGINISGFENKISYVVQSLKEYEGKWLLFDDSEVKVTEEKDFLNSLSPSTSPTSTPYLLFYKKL
Procedure, shortened: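 1nM USP1/UAF1 + cpd, 15 min RT; start w/ Ub-Rho 150nM final; kinetic FL 480/540 nm, 6 reads q60 s. Buffer 50mM HEPES pH 7.8, 0.5mM EDTA, 1mM TCEP, 0.01% Tween-20, 0.1 mg/ml BSA.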

[12] = target: DNA dC->dU-editing enzyme APOBEC-3G (Homo sapiens) (UniProt Q9HC16); assay: qHTS for inhibitors of Vif-A3G interactions: Validation (AID 588379); note: 0% is about no effect
DNA dC->dU-editing enzyme APOBEC-3G (Homo sapiens), sequence (Q9HC16 whole entry, looked up): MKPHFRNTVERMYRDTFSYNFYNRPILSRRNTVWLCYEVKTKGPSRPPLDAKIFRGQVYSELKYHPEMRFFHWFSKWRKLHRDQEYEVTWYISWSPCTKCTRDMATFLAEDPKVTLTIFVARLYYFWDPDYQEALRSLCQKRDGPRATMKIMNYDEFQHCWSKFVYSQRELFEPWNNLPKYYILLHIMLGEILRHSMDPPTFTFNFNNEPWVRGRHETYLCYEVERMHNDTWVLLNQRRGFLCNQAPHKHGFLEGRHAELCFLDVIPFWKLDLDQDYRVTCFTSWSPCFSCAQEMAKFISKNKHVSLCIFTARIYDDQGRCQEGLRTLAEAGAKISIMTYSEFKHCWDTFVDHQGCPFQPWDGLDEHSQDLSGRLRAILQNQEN
Procedure, shortened: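 HeLa cells stably expressing Vif and A3G-eYFP, 700 cells/well, incubated overnight at 37 deg C, then exposed to compound overnight at 37 deg C. Inhibition of Vif-mediated degradation read as increased yellow fluorescence (Ex 488/Em 500-530) by laser-scanning cytometry.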

[13] = system: Zika virus NS2B-NS3 protease; assay: Primary screen GU AMC qHTS for Zika virus inhibitors (AID 1347154);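 note: 0% = no-inhibitor control and -100% = no-enzyme control; nearly all actives have a fitted effect of over 70% in size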
Procedure, shortened: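 Unlinked Zika NS2B hydrophilic domain/NS3 protease domain noncovalent complex (25 nM final) in 10 mM Tris-HCl pH 8.0, 0.01% Tween 20, with AMC peptide substrate. Fluorescence (ex 340, em 450 nm) change over 15 min, room temperature; percent inhibition fitted to 4-parameter Hill equation.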

[14] = Primary qHTS for small molecule stabilizers of the endoplasmic reticulum resident proteome: Secreted ER Calcium Modulated Protein (SERCaMP) assay (AID 1508630); note: % is set by controls: 0 for no effect and ±100 for the full control effect
Procedure, shortened: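 GLuc-SERCaMP-expressing SH-SY5Y cells, pretreated 16 h with compound, are challenged with thapsigargin to empty ER calcium stores; after 4 h, coelenterazine is added directly to the medium and luminescence is imaged.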

[15] = target: 3',5'-cyclic-AMP phosphodiesterase 4B (Homo sapiens) (UniProt Q07343); assay: qHTS Assay for Inhibitors of PDE-IV (AID 607; active = well fitted activation curve with a large enough effect in the main read-out, with a control signal flat, not every such curve was filed as active; note: % of control where 0% means no effect)
3',5'-cyclic-AMP phosphodiesterase 4B (Homo sapiens), sequence (Q07343 whole entry, looked up): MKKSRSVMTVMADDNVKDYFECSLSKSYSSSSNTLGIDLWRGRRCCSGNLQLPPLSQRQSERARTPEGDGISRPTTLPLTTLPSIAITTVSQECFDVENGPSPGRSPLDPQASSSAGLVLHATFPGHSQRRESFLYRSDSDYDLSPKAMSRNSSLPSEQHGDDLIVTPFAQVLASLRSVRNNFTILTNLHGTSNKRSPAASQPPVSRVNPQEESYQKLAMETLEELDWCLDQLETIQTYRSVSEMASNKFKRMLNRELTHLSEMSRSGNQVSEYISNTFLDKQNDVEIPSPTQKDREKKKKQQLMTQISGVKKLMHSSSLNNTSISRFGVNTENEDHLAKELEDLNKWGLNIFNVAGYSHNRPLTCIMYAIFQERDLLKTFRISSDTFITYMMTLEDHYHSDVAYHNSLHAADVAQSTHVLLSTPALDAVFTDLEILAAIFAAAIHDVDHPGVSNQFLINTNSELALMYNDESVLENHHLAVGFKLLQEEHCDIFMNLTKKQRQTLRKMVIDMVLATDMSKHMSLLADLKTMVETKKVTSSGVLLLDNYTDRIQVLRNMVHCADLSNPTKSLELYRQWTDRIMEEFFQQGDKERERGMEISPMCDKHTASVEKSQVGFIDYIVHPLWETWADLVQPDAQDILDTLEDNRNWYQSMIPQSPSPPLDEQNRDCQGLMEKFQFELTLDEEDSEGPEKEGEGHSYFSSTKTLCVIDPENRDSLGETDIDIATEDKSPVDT
Procedure, shortened: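 HEK293 ACTOne cells with CNG channel (1000/well), endogenous PDE4; membrane potential dye, compounds up to 22.9 uM final. Fluorescence Ex 535/Em 590; RO 20-1724 (100 uM final) as reference.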

[16] = target: Glucocorticoid receptor (Homo sapiens) (UniProt P04150); assay: GR-GFP Redistribution (AID 450;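 active = compounds whose dose series gives a full or clear partial fitted curve of increased nuclear translocation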; note: potency is the fitted concentration of half-maximal effect); settings: U2OS GR-GFP nuclear translocation, laser cytometry, 2 h
[17] = NFAT Signaling Pathway (AID 444; active = well fitted curve in either direction with a large enough effect, not every such curve was filed as active;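 note: carbachol stimulus at about its EC50 of 1 µM final; % is set by controls: 0 for no effect and ±100 for the full control effect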); settings: Jurkat NFAT-bla M1, carbachol, beta-lactamase ratio, 5 h; at 17.2 µM (top of the series)
Procedure, shortened: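 Jurkat cells carrying an NFAT-driven β-lactamase reporter and co-transfected muscarinic M1 receptor were treated with compound plus carbachol (1 uM final, an EC50 level) for 5 h at 37 °C. CCF4 loading followed for 1 h at RT; 460/530 nm ratio gave %activity.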

[18] = Stat Signaling Pathway (AID 446; active = well fitted curve in either direction with a large enough effect, not every such curve was filed as active;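 note: ME-180 cervical cancer cells given 40 pM IL-6 alongside compound; SIE-controlled beta-lactamase reporter measured as 460/530 nm FRET emission ratio; % is set by controls: 0 for no effect and ±100 for the full control effect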); settings: ME-180 SIE beta-lactamase reporter, IL-6 stimulated, 5 h; at 17.2 µM (top of the series)
Procedure, shortened: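 ME-180 cells carrying a SIE-driven beta-lactamase reporter are stimulated with 40 pM IL-6 for 5 h at 37C in the presence of compound. The 460/530 nm FRET substrate ratio is read after 2.5 h at RT. Data are normalised to 300 pM IL-6 and to 125 nM JAK inhibitor controls.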

[19] = target: Cytochrome P450 3A4 (Homo sapiens) (UniProt P08684); assay: qHTS Assay for Activators of Cytochrome P450 3A4 (AID 885); note: nearly all actives have a fitted effect of over 65% in size
Cytochrome P450 3A4 (Homo sapiens), sequence (P08684 whole entry, looked up): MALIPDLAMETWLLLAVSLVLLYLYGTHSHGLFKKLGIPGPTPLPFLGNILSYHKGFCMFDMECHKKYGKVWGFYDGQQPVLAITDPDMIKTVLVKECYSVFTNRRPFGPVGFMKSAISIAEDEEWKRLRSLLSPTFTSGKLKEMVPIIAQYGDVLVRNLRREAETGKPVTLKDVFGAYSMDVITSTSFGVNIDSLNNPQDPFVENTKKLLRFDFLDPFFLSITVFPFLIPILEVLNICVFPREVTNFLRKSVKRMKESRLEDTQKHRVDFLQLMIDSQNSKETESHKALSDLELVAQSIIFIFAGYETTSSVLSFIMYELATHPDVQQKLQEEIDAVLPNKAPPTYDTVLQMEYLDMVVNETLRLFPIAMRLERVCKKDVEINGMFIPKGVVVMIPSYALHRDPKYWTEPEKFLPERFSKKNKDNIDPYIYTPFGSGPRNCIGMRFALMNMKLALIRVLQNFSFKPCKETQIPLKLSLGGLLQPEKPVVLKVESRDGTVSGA
Procedure, shortened: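 Human CYP3A4 (20 nM) with Luciferin-PPXE at 25 uM (its KM) in 200 mM KPO4; 10 min compound preincubation, then NADPH regeneration and 60 min reaction at RT. Luciferin read by luminescence; normalized to 57 uM ketoconazole full inhibition.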

[20] = measured here: cell count channel max response
[21] = measured here: lipid channel max response

N[C@H](C(=O)O)[C@@H]1C[C@@H]1C(=O)O
-19.5% and 5.06%: max response [10, 21]
-21% and 5.3%: max response [10, 20]
inactive: Potency [1] | Potency [2] > 46 µM | Potency [3] | outcome [4] | Potency [5] | Potency [6] | outcome [7] | outcome [8] | outcome [9] | activity change, negative = inhibition [10] 0.571% and -0.444% | Potency [11] | Potency [12] | Potency [13] | Potency [14]

COC(=O)[C@H]1[C@@H]2C[C@H]3c4[nH]c5ccccc5c4CCN3C[C@@H]2CC[C@@H]1O
inactive: Potency [3] | Potency [15] | activity change, negative = inhibition [10] 4.47% | Potency [11] | Potency [12] | Potency [13] | Potency [14]
-3.24%: max response [10, 20]
4.05%: max response [10, 21]

O=C(O)/C=C1\CCCc2ccccc2[C@H]1O
25.8%: max response [10, 21]
inactive: Potency [16] > 46 µM | Potency [2] > 46 µM | activity change, negative = inhibition [10] 4.3% | Potency [11] | Potency [12] | Potency [13] | Potency [14]
20.5%: max response [10, 20]

C=CC1=C(C)C2=NC1=CC1=NC(=CC3=NC(=CC4=NC(=C2)C(C)=C4CCC(=O)O)C(CCC(=O)O)=C3C)C(C=C)=C1C.[Zn]
-12%: max response [10, 21]
-8.49%: max response [10, 20]
inactive: Potency [15] | activity change, negative = inhibition [10] -3.5% | Potency [12] | Potency [13] | Potency [14]
active: Potency [3] 0.794 µM [activator] | Potency [11] 44.7 µM

CNC(=O)[C@H]1O[C@@H](n2cnc3c(NCc4cccc(I)c4)nc(Cl)nc32)[C@H](O)[C@@H]1O
inactive: Potency [13] | Potency [14]

CCOC(=O)C(CCc1ccccc1)NC1CCc2ccccc2N(CC(=O)O)C1=O (centres undefined)
inactive: activity change, negative = inhibition [10] 1.93% | Potency [11] | Potency [13] | Potency [14]
17.9%: max response [10, 21]
11.8%: max response [10, 20]

NC(N)=NCCC[C@@H](N)C(=O)O
-21.4%: max response [10, 21]
-17.8%: max response [10, 20]
inactive: activity change, negative = inhibition [10] -2.14% | Potency [11] | Potency [12] | Potency [13] | Potency [14]

Nc1ncnc2c1ncn2[C@@H]1O[C@H](COP(=O)(O)OP(=O)(O)O)[C@@H](O)[C@H]1O
-2.57%: max response [10, 20]
2.42%: max response [10, 21]
inactive: activity change, negative = inhibition [10] 5.3% | Potency [11] | Potency [12] | Potency [13] | Potency [14]

N[C@H](C(=O)O)C1[C@H](C(=O)O)[C@H]1C(=O)O (some centres undefined)
-12.3%: max response [10, 20]
-12.9%: max response [10, 21]
inactive: Potency [16] > 46 µM | Potency [2] > 46 µM | Potency [3] | Potency [15] | activity change, negative = inhibition [10] 1.13% | Potency [11] | Potency [12] | Potency [13] | Potency [14]

Cc1ccccc1N=C(N)Nc1ccccc1C
inactive: Potency [2] > 46 µM | Potency [3] | activity change, negative = inhibition [10] 3.82% | Potency [11] | Potency [12] | Potency [13] | Potency [14]
7.24%: max response [10, 21]
2.46%: max response [10, 20]

C[C@@H](C(=O)O)c1ccc(-c2ccccc2)c(F)c1
inactive: activity change, negative = inhibition [17] 3.63% | activity, negative = inhibition [18] 1.05% | Potency [16] > 20.6 µM and > 46 µM | Potency [2] > 20.6 µM and > 46 µM | Potency [3] | Potency [15] | Potency [11] | Potency [12] | Potency [13] | Potency [14]
active: Potency [1] 10 µM

O=C(Nc1ccccc1)N[C@H]1C[C@H](C(=O)O)Nc2cc(Cl)cc(Cl)c21
0.745%: max response [10, 21]
inactive: Potency [2] > 46 µM | Potency [15] | Potency [19] | activity change, negative = inhibition [10] 6.02% | Potency [12] | Potency [13] | Potency [14]
-4.62%: max response [10, 20]

COc1ccccc1N1CCN(CCCCN2C(=O)CCC2=O)CC1
-1.96%: max response [10, 20]
-4.4%: max response [10, 21]
inactive: Potency [16] > 46 µM | Potency [2] > 46 µM | Potency [3] | Potency [15] | activity change, negative = inhibition [10] -4.36% | Potency [12] | Potency [13] | Potency [14]

CC(C)(C)n1nc(-c2ccc(Cl)cc2)c2c(N)ncnc21
inactive: Potency [13] | Potency [14]

NC1(C(=O)O)CC(C(=O)O)C1 (centres undefined)
10.2%: max response [10, 21]
2.35%: max response [10, 20]
inactive: Potency [2] > 46 µM | Potency [3] | Potency [15] | activity change, negative = inhibition [10] 5.41% | Potency [11] | Potency [12] | Potency [13] | Potency [14]

Cc1ccc(-c2nn(C(C)(C)C)c3ncnc(N)c23)cc1
inactive: Potency [13] | Potency [14]
